Results published in PubChem BioAssay (Tox21).
Several values for one entry are separate records, joined by “and”; a condition that tells them apart may be missing. Equal entries are not always repeated. Inconclusive results are not listed. Activity calls are given as the source filed them. Unless noted, the call rests on the fitted dose curve; in most records, active means well fitted curve in the direction sought with a large enough effect in the repeat runs; inconclusive means weak or mixed curves; inactive means no such curve, though single readings can be large; an effect the other way counts as inactive or inconclusive.

Experiments:
[1] = target: Peroxisome proliferator-activated receptor delta (Homo sapiens) (UniProt Q03181); assay: qHTS assay to identify small molecule agonists of the peroxisome proliferator-activated receptor delta (PPARd) signaling pathway (AID 743212; calls by dose curve)
Method in brief: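 Steps: seed PPARd-bla HEK293H cells; incubate 5 h, 37 C, 5% CO2; add compounds in DMSO; incubate, 37 C; add LiveBLAzer B/G FRET substrate; hold 2 h at room temperature; measure fluorescence.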

[2] = qHTS assay to identify small molecule antagonists of the peroxisome proliferator-activated receptor delta (PPARd) signaling pathway - cell viability counter screen (AID 743213); further: nearly all actives have a fitted effect of over 50% in size
Method in brief: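 Same-well viability: cells pre-incubated 5 h, dosed with compound plus 300 nM L165041, kept 17 h at 37 C, FRET substrate 2 h RT, then CellTiter-Glo 30 min RT and luminescence.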

[3] = qHTS assay to identify small molecule antagonists of the farnesoid-X-receptor (FXR) signaling pathway - cell viability counter screen (AID 743221; active means well fitted cell-killing curve with a large enough effect in the repeat runs, not every such curve was filed as active; further: nearly all actives have a fitted effect of over 50% in size)
Method in brief: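 Cytotoxicity counter screen run in the FXR-bla reporter wells: HEK 293T cells exposed to compound with 50 uM (final) chenodeoxycholic acid for 16 h, 37 C, then viability measured by CellTiter-Glo luminescence after 30 min, room temperature.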

[4] = target: Vitamin D3 receptor (Homo sapiens) (UniProt P11473); assay: qHTS assay to identify small molecule antagonists of the vitamin D receptor (VDR) signaling pathway (AID 743223; active means well fitted inhibition curve with a large enough effect in the signal ratio in the repeat runs, not every such curve was filed as active; the % refers to the signal ratio; further: potency means the concentration at half of the fitted maximal effect)
Method in brief: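 Antagonist mode: compound added to VDR-bla cells alongside agonist 1alpha,25-dihydroxyvitamin D3 (3 nM final), incubation 16 h at 37C. Read-out is LiveBLAzer FRET fluorescence, 2 h at room temperature.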

[5] = qHTS assay to identify small molecule agonists of the vitamin D receptor (VDR) signaling pathway - cell viability counter screen (AID 743224); further: nearly all actives have a fitted effect of over 50% in size; further: potency means the concentration at half of the fitted maximal effect
Method in brief: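 Cytotoxicity counter screen: VDR-bla cells, 16 h compound exposure at 37C, 5% CO2; CellTiter-Glo luminescence, 30 min RT, same wells as bla read.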

[6] = qHTS assay to identify small molecule antagonists of the vitamin D receptor (VDR) signaling pathway - cell viability counter screen (AID 743225); further: nearly all actives have a fitted effect of over 50% in size; further: potency means the concentration at half of the fitted maximal effect
Method in brief: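 Cytotoxicity counter screen read by CellTiter-Glo luminescence (30 min, room temperature) in the same wells as the VDR-bla antagonist readout. HEK 293T VDR-UAS-bla cells had 16 h at 37C with compound and 3 nM (final) 1-alpha,25-dihydroxyvitamin D3, then 2 h with FRET substrate.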

[7] = qHTS assay to identify small molecule agonists of the NFkB signaling pathway - cell viability counter screen (AID 1159515; calls by dose curve; further: nearly all actives have a fitted effect of over 55% in size; further: potency means the concentration at half of the fitted maximal effect)
Method in brief: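 ME-180 NFkB-bla cells, 2,000/well; overnight attach; compound 5 hr, 37 C/5% CO2; LiveBLAzer substrate 1.5 hr RT; then CellTiter-Glo in same wells, 30 min RT, luminescence read.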

[8] = qHTS assay to identify small molecule agonists of the endoplasmic reticulum stress response signaling pathway (AID 1159516; active means well fitted activation curve with a large enough effect in the signal ratio in the repeat runs, not every such curve was filed as active; the % refers to the signal ratio)
Method in brief: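 HeLa ESRE-bla reporter line; cpd 5 h, 37 C/5% CO2; LiveBLAzer B/G FRET substrate 2 h RT; ex 405, em 460/530 nm.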

[9] = qHTS assay to identify small molecule agonists of the endoplasmic reticulum stress response signaling pathway - cell viability counter screen (AID 1159517; calls by dose curve; further: nearly all actives have a fitted effect of over 50% in size; further: potency means the concentration at half of the fitted maximal effect)
Method in brief: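 After overnight attachment, ESRE-bla HeLa cells were treated with Tox21 library compounds for 5 hr. CellTiter-Glo luminescence, read 30 min post-addition at room temperature, reported viability.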

[10] = qHTS assay to identify small molecule antagonists of the retinoid-related orphan receptor gamma (ROR-gamma) signaling pathway - cell viability counter screen (AID 1159520); further: nearly all actives have a fitted effect of over 50% in size; further: potency means the concentration at half of the fitted maximal effect
Method in brief: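 Cytotoxicity was read from cellular ATP (CellTiter-Glo luminescence) after 16 hr at 37 C with 1 uM doxycycline induction. The inducer was added 2 hr after compound transfer to Tet-on ROR gamma CHO cells.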

[11] = target: Nuclear receptor ROR-gamma (Homo sapiens) (UniProt P51449); assay: qHTS assay to identify small molecule antagonists of the retinoid-related orphan receptor gamma (ROR-gamma) signaling pathway (AID 1159521; further: nearly all actives have a fitted effect of over 50% in size; further: potency means the concentration at half of the fitted maximal effect)
Method in brief: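 Antagonist read-out: drop in luminescence (ONE-Glo) from an RORE-LUC reporter in CHO cells with doxycycline-inducible ROR-gamma; 2 hr compound pretreatment, 1 uM doxycycline, 16 hr incubation at 37 C.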

[12] = qHTS assay to identify small molecule agonists of the AP-1 signaling pathway - cell viability counter screen (AID 1159525; calls by dose curve; further: nearly all actives have a fitted effect of over 55% in size; further: potency means the concentration at half of the fitted maximal effect)
Method in brief: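 Intracellular ATP by Cell Titer Glo luminescence (30 min, RT) in the same ME-180 AP-1-bla wells after the 5 h compound exposure at 37 °C. Normalised to tetra n-octyl ammonium bromide and DMSO controls.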

[13] = qHTS assay to identify small molecule agonists of the AP-1 signaling pathway (AID 1159526; calls by dose curve)
[14] = target: Peroxisome proliferator-activated receptor delta (Homo sapiens) (UniProt Q03181); assay: qHTS assay to identify small molecule antagonists of the peroxisome proliferator-activated receptor delta (PPARd) signaling pathway (AID 743215; active means well fitted inhibition curve with a large enough effect in the signal ratio in the repeat runs, not every such curve was filed as active; the % refers to the signal ratio;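 further: cells stimulated with agonist L165041 at 300 nM final during compound exposure; series mostly up to about 62 µM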)
Method in brief: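 HEK293H GeneBLAzer PPARd UAS-bla reporter cells; cpd + L165041 300 nM final, 17 h 37 C; LiveBLAzer B/G FRET substrate 2 h RT; fluorescence intensity read-out. Antagonist mode.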

[15] = target: Bile acid receptor (Homo sapiens) (UniProt Q96RI1); assay: qHTS assay to identify small molecule antagonists of the farnesoid-X-receptor (FXR) signaling pathway (AID 743217; active means well fitted inhibition curve with a large enough effect in the signal ratio in the repeat runs, not every such curve was filed as active; the % refers to the signal ratio)
Method in brief: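 Read-out: beta-lactamase FRET fluorescence (LiveBLAzer B/G substrate, 2 h, room temperature) in GeneBLAzer FXR-UAS-bla HEK 293T cells. Compounds were co-dosed with 50 uM chenodeoxycholic acid (final) and incubated 16 h at 37 °C.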

[16] = target: Bile acid receptor (Homo sapiens) (UniProt Q96RI1); assay: qHTS assay to identify small molecule agonists of the farnesoid-X-receptor (FXR) signaling pathway (AID 743220; active means well fitted activation curve with a large enough effect in the signal ratio in the repeat runs, not every such curve was filed as active; the % refers to the signal ratio)
Method in brief: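 FXR-UAS-bla HEK 293T cells carrying a UAS-driven beta-lactamase reporter were plated for 5 h at 37C/5% CO2, then exposed to DMSO-dissolved Tox21 10K compounds for 16 h at 37C. A LiveBLAzer B/G FRET substrate was loaded for 2 h at room temperature before fluorescence reading.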

[17] = target: Vitamin D3 receptor (Homo sapiens) (UniProt P11473); assay: qHTS assay to identify small molecule agonists of the vitamin D receptor (VDR) signaling pathway (AID 743222; calls by dose curve)
Method in brief: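 Beta-lactamase reporter readout (LiveBLAzer B/G FRET, 2 h RT) in VDR-bla cells after 16 h compound treatment at 37C, 5% CO2; cells pre-incubated 4 h before pin transfer of DMSO solutions.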

[18] = qHTS assay to identify small molecule agonists of the RXR signaling pathway - cell viability counter screen (AID 1159529); further: nearly all actives have a fitted effect of over 50% in size; further: potency means the concentration at half of the fitted maximal effect
Method in brief: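 CellTiter-Glo luminescence gave viability in the wells also read for beta-lactamase. Cells (RXR-alpha-UAS-bla HEK 293T, 2% charcoal-stripped FBS medium) had 5 hr plating, then 16 hr compound exposure at 37 C; tetraoctyl ammonium bromide served as positive control.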

[19] = qHTS assay to identify small molecule agonists of the farnesoid-X-receptor (FXR) signaling pathway - cell viability counter screen (AID 743218); further: nearly all actives have a fitted effect of over 45% in size
Method in brief: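 Luminescence from CellTiter-Glo, read after 30 min at RT, reports viability of GeneBLAzer FXR-UAS-bla HEK 293T cells treated 16 h with compounds in the wells used for the beta-lactamase reporter.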

[20] = target: Retinoic acid receptor RXR-alpha (Homo sapiens) (UniProt P19793); assay: qHTS assay to identify small molecule agonists of the RXR signaling pathway (AID 1159527; calls by dose curve; further: nearly all actives have a fitted effect of over 35% in size)
Method in brief: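 Agonist-mode beta-lactamase reporter assay: HEK 293T RXR-alpha-UAS-bla cells treated 16 hr at 37 C with compounds, 9-cis retinoic acid as positive control. LiveBLAzer FRET substrate, 405 nm excitation, 460/530 nm emission.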

Measured: Potency

Chain of Peroxisome proliferator-activated receptor delta (Homo sapiens) (Q03181 whole entry, looked up): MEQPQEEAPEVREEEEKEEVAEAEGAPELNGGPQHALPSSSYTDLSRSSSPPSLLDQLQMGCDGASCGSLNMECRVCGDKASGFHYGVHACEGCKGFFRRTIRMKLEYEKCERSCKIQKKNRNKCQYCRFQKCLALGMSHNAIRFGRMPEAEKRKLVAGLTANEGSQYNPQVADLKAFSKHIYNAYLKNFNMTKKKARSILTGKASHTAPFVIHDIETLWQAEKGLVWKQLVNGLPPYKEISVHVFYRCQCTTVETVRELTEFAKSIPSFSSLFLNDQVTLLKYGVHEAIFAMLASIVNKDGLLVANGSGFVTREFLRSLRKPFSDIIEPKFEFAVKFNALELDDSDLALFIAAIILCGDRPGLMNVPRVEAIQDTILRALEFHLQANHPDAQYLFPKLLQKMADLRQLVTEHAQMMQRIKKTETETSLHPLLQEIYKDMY
Chain of Bile acid receptor (Homo sapiens) (Q96RI1 whole entry, looked up): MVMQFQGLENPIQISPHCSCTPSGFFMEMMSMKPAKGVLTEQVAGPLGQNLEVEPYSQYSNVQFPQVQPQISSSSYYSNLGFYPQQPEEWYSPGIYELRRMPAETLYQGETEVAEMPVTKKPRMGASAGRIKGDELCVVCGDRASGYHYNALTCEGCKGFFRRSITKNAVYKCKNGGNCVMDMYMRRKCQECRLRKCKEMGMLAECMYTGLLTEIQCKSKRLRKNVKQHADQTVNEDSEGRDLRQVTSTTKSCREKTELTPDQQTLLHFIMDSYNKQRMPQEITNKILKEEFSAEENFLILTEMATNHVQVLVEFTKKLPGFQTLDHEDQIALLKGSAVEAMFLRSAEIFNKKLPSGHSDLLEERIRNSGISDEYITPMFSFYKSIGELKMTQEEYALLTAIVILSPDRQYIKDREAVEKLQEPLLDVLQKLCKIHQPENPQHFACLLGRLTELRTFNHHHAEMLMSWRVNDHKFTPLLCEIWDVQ
Chain of Vitamin D3 receptor (Homo sapiens) (P11473 whole entry, looked up): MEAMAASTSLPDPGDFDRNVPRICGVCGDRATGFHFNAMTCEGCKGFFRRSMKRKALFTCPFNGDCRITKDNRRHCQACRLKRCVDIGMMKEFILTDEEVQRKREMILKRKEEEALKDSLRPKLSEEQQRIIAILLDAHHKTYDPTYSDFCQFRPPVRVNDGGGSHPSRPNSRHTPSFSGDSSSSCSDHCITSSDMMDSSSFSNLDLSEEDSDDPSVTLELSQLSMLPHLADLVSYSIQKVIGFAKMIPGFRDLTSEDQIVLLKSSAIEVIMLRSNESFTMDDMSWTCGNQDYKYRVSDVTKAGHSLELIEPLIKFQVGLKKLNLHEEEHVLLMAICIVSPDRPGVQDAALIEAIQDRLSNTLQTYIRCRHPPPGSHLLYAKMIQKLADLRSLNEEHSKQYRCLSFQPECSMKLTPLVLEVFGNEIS
Chain of Retinoic acid receptor RXR-alpha (Homo sapiens) (P19793 whole entry, looked up): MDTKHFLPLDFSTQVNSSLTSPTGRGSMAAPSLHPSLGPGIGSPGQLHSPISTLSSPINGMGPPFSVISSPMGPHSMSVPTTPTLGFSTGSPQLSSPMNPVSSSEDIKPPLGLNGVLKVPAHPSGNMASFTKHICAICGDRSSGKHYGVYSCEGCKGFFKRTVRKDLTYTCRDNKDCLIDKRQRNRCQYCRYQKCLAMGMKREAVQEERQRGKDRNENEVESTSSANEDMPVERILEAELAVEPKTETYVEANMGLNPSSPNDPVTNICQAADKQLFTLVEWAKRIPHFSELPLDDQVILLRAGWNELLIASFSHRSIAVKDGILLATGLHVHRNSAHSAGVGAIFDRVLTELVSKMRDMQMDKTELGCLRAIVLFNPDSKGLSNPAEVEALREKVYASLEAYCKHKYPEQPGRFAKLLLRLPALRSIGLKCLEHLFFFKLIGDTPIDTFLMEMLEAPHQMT

Cn1c(-c2ccccc2)cc(-c2ccccc2)[n+]1C
not listed: [14] | [15] | [16] | [17] | [18] | [19] | [20]
inactive: all other assays above

CN(C)c1nc(=O)n(C2CCCCC2)c(=O)n1C
not listed: [2] | [19] | [20]
inactive: all other assays above

CC(C)(O)C#N
not listed: [1] | [14] | [17] | [20]
inactive: all other assays above

CC(C)Nc1nc(Cl)nc(NC(C)C)n1
not listed: [11] | [15] | [16] | [17] | [18]
inactive: all other assays above

CNC(=O)Oc1cccc2c1OC(C)(C)C2
not listed: [11] | [15] | [16] | [18] | [20]
inactive: all other assays above

COP(=S)(OC)Oc1ccc(S(=O)(=O)N(C)C)cc1
inactive: [3] | [4] | [5] | [6] | [7] | [8] | [9] | [10] | [11] | [12] | [13]

CC(C)=CC1C(C(=O)OCN2C(=O)C3=C(CCCC3)C2=O)C1(C)C (stereo not given)
inactive: [2] | [3] | [17] | [4] | [5] | [6] | [7] | [8] | [9] | [10] | [12]

CCOP(=S)(OCC)SCSC(C)(C)C
not listed: [11] | [14] | [15] | [16] | [17] | [18] | [19] | [20]
inactive: all other assays above

CC(C)(c1ccccc1)c1ccc(O)c(C(C)(C)c2ccccc2)c1
active: [4] 43.6 µM | [5] 19.3 µM and 15.5 µM | [6] 30.6 µM and 17.4 µM | [7] 21.7 µM and 21.9 µM | [9] 27.3 µM and 27.5 µM | [10] 48.1 µM and 30.6 µM | [11] 19.2 µM and 27.3 µM | [12] 12.2 µM and 21.9 µM | [18] 13.7 µM and 15.5 µM

CCOP(=S)(OCC)SCn1c(=O)oc2cc(Cl)ccc21
active: [11] 32.9 µM
not listed: [1] | [13] | [14] | [17] | [19] | [20]
inactive: all other assays above

Cc1cccc(N=Nc2ccc(N(C)C)cc2)c1
not listed: [2] | [8] | [14] | [15] | [16] | [17] | [20]
inactive: all other assays above

CC(C)CON=O
not listed: [2] | [14] | [15] | [16] | [18] | [20]
inactive: all other assays above
